# Sfp inh – Sfp phosphopantetheinyl transferase inhibition; AID 1490; Q9F4F7; Biochemical Sfp PPTase activity, qHTS; 310,000 compounds, 3.5% hits; Potency, µM, for the others: largest response in the series, negative = inhibition, actives largely listed as inhibitors;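 also: the enzyme is Sfp with the accession as filed and its product quenches rhodamine fluorescence; 0% = enzyme reaction without inhibitor and -100% = no enzyme wells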
#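 Sfp 15 nM + cpd, 15 min RT; start w/ rhodamine-CoA 5 uM, BHQ-2-YbbR 12.5 uM (final); 50 mM Hepes pH 7.6, 10 mM MgCl2, 0.01% NP-40, 0.01% BSA; read 525/598 nm at 0 and 30 min.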
# VDR inhibitor – vitamin D3 receptor (human) inhibition | P11473 | VDR-SRC2-3 peptide fluorescence polarization, 2 h | Potency, µM, inactives show max response, negative = inhibition, actives largely listed as inhibitors | 400,000 compounds, 0.93% hits | AID 504847
#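 Fluorescence polarization assay of small-molecule disruption of VDR binding to coregulator peptide SRC2-3. Compounds and controls pin-transferred, then read after 2 h incubation at ambient room temperature.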
# PLK1 PBD block – blocks phosphopeptide binding to human PLK1 polo-box domain. Potency, µM, inactives show max response, negative = inhibition, actives largely listed as inhibitors. P53350. Plk1 PBD binding of FITC phosphopeptide, fluorescence polarization. 360,000 compounds, 2.8% hits. AID 720504; also: series mostly up to about 57 µM; nearly all actives have a fitted effect of over 65% in size
# 12-LOX inh – inhibitors of human 12S-lipoxygenase ALOX12; Potency, µM (top dose mostly 108 µM), for the others: at the top dose activity change, negative = inhibition, actives largely listed as inhibitors; P18054; purified 12hLO, xylenol orange hydroperoxide absorbance; 580,000 compounds, 1.1% hits
# Target sequence (P18054 whole entry, looked up): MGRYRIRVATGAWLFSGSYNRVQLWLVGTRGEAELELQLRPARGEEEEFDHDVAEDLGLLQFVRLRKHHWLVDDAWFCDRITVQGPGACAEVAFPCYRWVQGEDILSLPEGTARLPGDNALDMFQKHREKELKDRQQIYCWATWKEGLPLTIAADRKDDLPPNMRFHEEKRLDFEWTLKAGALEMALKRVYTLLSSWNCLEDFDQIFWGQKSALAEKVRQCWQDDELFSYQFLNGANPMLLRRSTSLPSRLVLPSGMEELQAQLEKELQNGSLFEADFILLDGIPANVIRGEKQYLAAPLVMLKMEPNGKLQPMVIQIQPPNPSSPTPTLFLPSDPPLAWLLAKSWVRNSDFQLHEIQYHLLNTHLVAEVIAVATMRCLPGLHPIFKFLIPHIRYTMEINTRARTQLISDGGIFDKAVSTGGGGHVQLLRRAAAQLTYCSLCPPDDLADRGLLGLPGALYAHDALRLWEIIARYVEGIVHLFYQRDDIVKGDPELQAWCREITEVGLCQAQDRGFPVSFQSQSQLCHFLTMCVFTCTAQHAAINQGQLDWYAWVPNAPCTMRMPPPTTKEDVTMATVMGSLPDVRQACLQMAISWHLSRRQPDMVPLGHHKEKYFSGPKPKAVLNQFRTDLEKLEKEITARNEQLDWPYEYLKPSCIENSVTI
#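 Purified human 12hLO (150 nM final) in 25 mM Hepes, 0.01% Triton X-100, pH 7.0 was preincubated 15 min at room temperature with compound. Then 40 uM arachidonic acid was added, 30 min. Hydroperoxide was read by Fe-XO absorbance ratio 573/405 nm.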
# Active calls of the source: *; ? = inconclusive; . = no result shown; ! = a repeat was not active; [ ] = another dose, or the depositor's remark. Rows were chosen to be rich in hits. Some 4.2% of all compounds tested hit in one or more screens of this group. Calls follow the shape of the dose curve; as a rule, active = well fitted curve in the direction sought with a large enough effect; inconclusive = small, poorly fitted or top-dose-only effect, or another doubt; inactive = no such curve, though single readings can be large; an effect the other way counts as inactive or inconclusive. Unless noted, % is scaled to controls: 0 for no effect and ±100 for the full control effect; potency is read from the fitted curve at half-maximal effect.
SMILES,Sfp inh,VDR inhibitor,PLK1 PBD block,12-LOX inh
CCOC(=O)N1CCN(C(=O)C[C@@H]2C[C@@]3(C(=O)OCC)CCCC=C3N(CCc3ccc(OC)c(OC)c3)C2=O)CC1,.,.,5.6%,2.0%
CC(C)C(=O)NCCC1CCN(C(=O)Nc2ccccc2F)CC1,.,.,.,25.8%
C=CCn1c(SCC(=O)Nc2ccc(C)cc2C)nnc1-c1cccnc1,-8.4%,14.8%,-1.3%,0.0%
COc1ccc(-c2nnc3sc(C(C)N4C(=O)c5ccccc5C4=O)nn23)cc1 (stereo not given),-9.1%,?,23.8µM*,440.3%
O=C(Cn1c2[n+](c3ccc(C(F)(F)F)cc31)CCCCC2)Nc1ccc(Br)cc1,?,6.9%,0.2%,.
CCc1cccc(CN2CCC(CNC(=O)Nc3ccc(Cl)cc3)CC2)c1,17.6%,-1.6%,-0.5%,-12.3%
COc1ccc(S(=O)(=O)N(C(=O)C(C)C)c2ccc3oc(=O)sc3c2)cc1,?,79.4µM*,-22.8%,?
O=C(Nc1sc2c(c1C(=O)NC1CC1)CCCCCC2)c1ccco1,39.8µM*,18.1%,-21.8%,?
COC(=O)c1cc2sc(Cl)cc2n1CC(=O)NCC1CCCO1 (stereo not given),-0.6%,2.3%,-5.3%,-29.2%
CCOC(=O)c1sc(NC(=O)C2=COCCO2)c(C#N)c1C,.,?,26.7µM*,-29.6%
COc1ccccc1NC(=O)CSC(N)=O,44.7µM*,22.4µM*,-23.7%,9.0%
Cc1ccc(S(=O)(=O)N2CCOCC2)cc1NC(=O)COC(=O)CNC(=O)c1ccccc1,31.6%,0.6%,-2.8%,-10.6%
CCN1C[C@@H]2[C@@H]3C(=O)N(Cc4ccccc4)C(=O)[C@@H]3[C@](C)(C1=O)N2C(=O)c1ccc(Cl)c(Cl)c1,.,-0.7%,2.4%,2.9%
CC(=O)C1=C(C)NC(SCC(=O)c2ccc(Cl)cc2)=C(C#N)C1c1ccco1 (stereo not given),50.1µM*,18.6%,-5.3%,?
CCOc1cc(C(c2c(O)nc(SC)[nH]c2=O)c2c(O)nc(SC)[nH]c2=O)ccc1O,.,?,11.9µM*,1.4%
O=C(Nc1nc2ccccc2s1)c1cc(-c2ccco2)nc2ccccc12,44.7µM*,?,-22.2%,-22.1%
Oc1c(N=Nc2ccc(F)cc2)ccc2ccccc12,19.9%,?,9.47µM*,-0.2%
Cc1cc(=O)c2c(O)c3c(O)cc(O)c4c5c(O)cc(O)c6c(O)c7c(=O)cc(C)c8c1c2c(c34)c(c65)c78,50.1µM*,?,.,?
Cc1nc(NCCc2ccc(O)cc2)c2nnn(Cc3ccccc3)c2n1,9.6%,-13.1%,-0.6%,?
O=C(O)CC1COc2ccccc2N1S(=O)(=O)c1ccc(Br)cc1 (stereo not given),18.1%,-5.2%,3.1%,9.8%
C=CCN1C(c2ccc(Br)cc2)=CS/C1=C(/C#N)c1nnc(N2CCOCC2)n1-c1ccccc1,79.4µM*,-5.5%,-12.7%,-12.5%
CCCCOCCO,.,2.5%,-0.4%,21.9%
O=C(NC(=S)Nc1cccnc1)c1cccc(Cl)c1,.,.,2.8%,2.6%
COc1cc(C/C=C\c2ccccc2)c(OC)cc1O,44.7µM*,44.7µM*,.,?
CC(=O)OC1CC(OC(C)=O)[C@]2(C)C(CC(=O)[C@]3(C)C2CC[C@@]2(C)C(c4ccoc4)OC(=O)C4O[C@@]423)C1(C)C (stereo not given in full),-10.2%,28.2µM*,.,.
SMILES,Sfp inh,VDR inhibitor,PLK1 PBD block,12-LOX inh
CC1=NN(c2ccccc2)C(=O)/C1=C/C=C/C=C/N(C)C,?,-5.0%,42.3%,?
COc1cc(NS(=O)(=O)c2ccc(NC(=O)c3ccc(C(C)=O)cc3)cc2)nc(OC)n1,.,-1.1%,.,-24.4%
CCCOc1cccc(-c2cc(C(=O)NNC(=S)NCC)c3ccccc3n2)c1,4.8%,-13.5%,-24.5%,25.1µM*
CCOC(=O)C1=CN(Cc2cccc(F)c2)S(=O)(=O)N(CC)C1c1cccc(OC)c1 (stereo not given),.,-0.2%,-5.0%,-26.9%
CCOC(=S)SCC(=O)Nc1nccs1,70.8µM*,-26.7%,-23.5%,-3.0%
CCOC(=O)/C(=C/C=C1\Sc2cc(C)c(C)cc2N1CC)C(C)=O,15.8µM*,10.8%,60.6%,-24.3%
CCOc1ccccc1NC(=O)Cn1c(=O)sc2ccccc21,14.0%,-11.8%,-15.5%,8.4%
CS(=O)(=O)Nc1nc2ccccc2[nH]1,8.0%,1.2%,-4.0%,?
CS(=O)(=O)N1CCN(c2ccc(NC(=O)C(c3ccccc3)c3ccccc3)cc2)CC1,15.2%,-3.7%,-1.9%,18.6%
CCCCNC(=O)c1cc(-c2ccc(OCC)cc2)nc2ccccc12,.,.,.,-40.1%
COc1cccc(C(=O)COC(=O)C(C)N2C(=O)c3ccccc3C2=O)c1 (stereo not given),1.8%,2.8%,-2.8%,20.6%
NCCS,79.4µM*!,22.4µM*,?,9.9%
C/C=C/COC(=O)c1[nH]c2c(c1C)C(=O)CC(c1ccco1)C2 (stereo not given),50.1µM*,?,?,?
